mHTT CaM bind: mHTT-calmodulin interaction abrogation. P42858. AlphaScreen His-mHTT/GST-CaM binding, luminescence. 190,000 compounds, 3.6% hits. inhibition, % at 15 µM
Pf apPOL block: Pf-apPOL DNA polymerase inhibition; inhibition, % at 10 µM; AID 1794808; 210,000 compounds, 0.25% hits; Recombinant Pf-apPOL, molecular beacon fluorescence, 1.5 h
Large screens that a line does not name were inactive; ! = repeats disagree. Many of the other results were omitted from the sample, so hits are more common in it than they were. Cut-off read from the data, not from the text of the source: active = inhibition above about 50%; inactive = the rest.

COc1ccccc1C1CC(c2ccc(Br)cc2)Nc2nc(N)nn21 (stereo not given)	none
COCCn1cc2c3c(cccc31)CN(C(=O)COC)CC2	none
O=C(Nc1c[nH]c2ccccc12)N1CCCCC1CCO (stereo not given)	none
COc1ccc(Nc2nc(-c3ccc(Cl)c(Cl)c3)cs2)cc1	none
CCOC(=O)c1ccc(NC(=O)C2CC(=O)N(c3cccc(NC(C)=O)c3)C2)cc1 (stereo not given)	none
O=C(CCSc1ccccc1)N1CCN(c2ccc(-c3ccccn3)nn2)CC1	mHTT CaM bind 100
CC(C)C(NC(=O)c1ccccc1Br)C(=O)O (stereo not given)	none
CC(=O)Nc1nnc(SCc2cc(=O)c(OC(=O)c3ccco3)co2)s1	none
COc1cccc(C2CC(c3ccccc3Cl)n3nc(N)nc3N2)c1 (stereo not given)	none
N#Cc1c(C(F)(F)F)cc(-c2cccs2)[nH]c1=O	none
O=C(c1ccccc1)N1CCC(CCNS(=O)(=O)c2cccc(Cl)c2)CC1	mHTT CaM bind 50
Cc1ccc(-n2nc(C)c3sc(N4CCCN(C(=O)C5CCCC5)CC4)nc32)cc1	none
Cc1c(NC(=O)c2ccccc2F)cccc1-c1nc2cc(Cl)ccc2o1	none
O=C(CN1CCN(c2ccc(F)cc2)CC1)Nc1ccc(Cl)c(Cl)c1	mHTT CaM bind 58
O=C(CN1CCOCC1)N1N=C(c2ccc(F)cc2)CC1c1ccccc1F (stereo not given)	none
O=C(c1ccc(Cl)cc1)N1CCC(CCOc2cccnc2)CC1	none
Cc1ccc(N2C(=O)N(Cc3ccc(F)cc3)S(=O)(=O)c3cccnc32)cc1	none
COCCCNC(=O)N1CCc2cn(CCOC)c3cccc(c23)C1	none
Cc1nc2c(C(=O)NCc3ccccn3)cnn2c(C)c1Cc1cccc(Cl)c1	mHTT CaM bind 72.0
CC1CC(=O)N(c2ccccc2)N1 (stereo not given)	none
O=C(c1nnn(-c2ccccc2F)c1-c1ccccn1)N1CCN(c2ncccn2)CC1	none
Cc1ccc(NC(=O)c2cc(Cl)c(Cl)cc2C(=O)O)cc1C	none
Cc1ccc(CN2CCc3c(cc(C(=O)N4CCCC4)n3C)C2)cc1	none
Cc1cc(OCC(=O)NC(C)C)ccc1Cl	mHTT CaM bind 90
Cc1ccc(Cl)cc1NC(=O)C1CC(=O)N(c2cccc([N+](=O)[O-])c2)C1 (stereo not given)	mHTT CaM bind 54
Cn1ncc(Br)c1C(=O)Nc1cnccn1	none (no result: Pf apPOL block)
Cc1ccccc1C(=O)N1CCCC(c2ccnc(-c3ccccc3)n2)C1 (stereo not given)	none
Cc1cccc(C(=O)Sc2n[nH]c(=O)[nH]c2=O)c1	mHTT CaM bind 70
O=C1C=CC(=O)N1c1cc(Sc2ccc(F)cc2)cc([N+](=O)[O-])c1	mHTT CaM bind 85.0
O=C(Nc1cccc(F)c1)N1CCCC2(C1)Nc1cccnc1NC2=NCc1ccccc1 (stereo not given)	mHTT CaM bind 64
COc1c(-c2cc(C(F)(F)C(F)F)[nH]n2)c(O)c(OC)c2occc12	none
CC(=O)N(Cc1ccc2c(c1)CN(C(=O)C(C)(C)C)CCO2)c1ccc(C)cc1	mHTT CaM bind 73
O=C(Nc1ccc(S(=O)(=O)N2CCCC2)cc1)c1ccccc1[N+](=O)[O-]	none
O=C(Nc1nncs1)C1CC(=O)N(CCc2c[nH]c3ccc(Cl)cc23)C1 (stereo not given)	none
O=C(c1ccsc1)N1CCC2(C1)Nc1cccnc1NC2=NCc1ccccc1 (stereo not given)	none
O=C(c1ccc(F)cc1)N1CCc2nc(N3CCCC3)nc(N3CCCC3)c2C1	mHTT CaM bind 56
Cn1ccc2c(-c3ccc(F)cc3F)cc3c(c21)C1CCC3C1 (stereo not given)	mHTT CaM bind 59
Cc1cccc2c1NC(c1ccc([N+](=O)[O-])cc1)C1CC=CC21 (stereo not given)	none
CC(=O)Nc1ccc(C(=O)NCc2cccc(F)c2)c(N2CCCCC2)c1	mHTT CaM bind 65
CCN(CC)c1ccc(/C=C2\N=C(c3cccc([N+](=O)[O-])c3)OC2=O)cc1	none
COc1ccc2oc(=O)c(C(=O)NCCC3=CCCCC3)cc2c1	none
Cc1cc(/C=C2/C(=O)NC(=O)N(C)C2=O)c(C)n1-c1ccc(F)c(Cl)c1	none
Cc1ccnc(Nc2nc(-c3ccc(Cl)cc3)cs2)c1	none
CC(C)CC(NC(=O)OC(C)(C)C)C(N)=O (stereo not given)	none (no result: mHTT CaM bind)
O=C(NC1CCCCC1)N1CCN(c2ccc3nnc(-c4ccco4)n3n2)CC1	none
CSc1ccc(N2CC(c3nnc(NC(=O)Cc4cccs4)o3)CC2=O)cc1 (stereo not given)	none
Cc1ccc(NC(=O)N2CCn3c(C)ccc3C2C(C)C)cc1C (stereo not given)	none
Oc1nc(Nc2ccccc2)sc1C=C1C=Nc2ccccc21	mHTT CaM bind 69
CCOC(=S)SCc1c(F)cccc1Cl	none (no result: mHTT CaM bind)
CCCn1cc2c3c(cccc31)CN(C(=O)COc1ccccc1)CC2	mHTT CaM bind 50
CN(C(=O)C12CC3CC(CC(C3)C1)C2)c1nnc(C23CC4CC(CC(C4)C2)C3)s1	none
CC1=NN(C(=O)C(C)C)C(O)(c2ccc(Br)cc2)C1 (stereo not given)	none
CCCNc1nc(C(Cl)(Cl)Cl)nc2ccccc12	none
O=C1C2C3C=CC(C3)C2C(=O)N1c1ccc(OC(F)(F)F)cc1 (stereo not given)	none

Source: PubChem BioAssay
